Assay outcomes (PubChem BioAssay)
Rows were chosen to be rich in hits. Some 10% of all compounds tested hit in one or more screens of this group.
ALDH1A1 block: ALDH1A1 (human) enzyme inhibition; Purified ALDH1A1, NADH fluorescence, propionaldehyde substrate; Potency, µM (highest dose often 75.3 µM), for the others: at the top dose activity, negative = inhibition, usual class: inhibitors; 220,000 compounds, 7.3% hits;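 also: potency is read from the fitted curve at half-maximal effect; plate controls were no enzyme wells and a reference inhibitor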
Target sequence (P00352 whole entry, looked up): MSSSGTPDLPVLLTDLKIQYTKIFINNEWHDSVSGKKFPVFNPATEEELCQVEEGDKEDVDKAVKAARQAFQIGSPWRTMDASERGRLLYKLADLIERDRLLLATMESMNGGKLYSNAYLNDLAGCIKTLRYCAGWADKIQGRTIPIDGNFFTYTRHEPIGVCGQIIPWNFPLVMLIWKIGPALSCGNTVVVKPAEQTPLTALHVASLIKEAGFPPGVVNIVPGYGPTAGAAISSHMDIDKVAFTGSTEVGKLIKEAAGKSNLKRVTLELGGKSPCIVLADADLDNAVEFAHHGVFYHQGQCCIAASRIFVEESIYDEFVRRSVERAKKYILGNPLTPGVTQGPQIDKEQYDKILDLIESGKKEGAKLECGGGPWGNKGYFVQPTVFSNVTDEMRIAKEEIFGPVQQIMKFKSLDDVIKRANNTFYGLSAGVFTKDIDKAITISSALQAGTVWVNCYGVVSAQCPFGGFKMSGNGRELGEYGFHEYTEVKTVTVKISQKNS
Lamin A splicing: modulators of lamin A splicing. 200,000 compounds, 0.01% hits. AID 1487. Potency, µM (series often up to 46.1 µM), without a hit: at the highest dose ratio change, negative = inhibition, usual class: inhibitors. HeLa LMNA splicing GFP/RFP minigene ratio, 48 h; active = well fitted inhibition curve with a large enough effect in the signal ratio, with a control signal flat, not every such curve was filed as active; inconclusive = small, poorly fitted or top-dose-only effect, or effect the other way, or a change in a side signal; the % refers to the signal ratio; also: potency is read from the fitted curve at half-maximal effect
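Read-out is the ratio of GFP to DsRed2 object intensity, acquired by 488 nm laser-scanning cytometry on HeLa lamin A-EGFP minigene reporter cells. Compound incubation 48 hrs at 37 °C in Opti-MEM with 2% FBS; DMSO 0.5% final.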
HPGD inh: inhibitors of human 15-hydroxyprostaglandin dehydrogenase (HPGD); Potency, µM, for inactives: top-dose activity change, negative = inhibition, actives largely listed as inhibitors; 150,000 compounds, 4.3% hits; purified HPGD, NADH fluorescence kinetic, PGE2 substrate; P15428; also: potency is read from the fitted curve at half-maximal effect
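NADH formation kinetics: reaction with 30 uM PGE2 and 1 mM NAD+ (final), 20 nM enzyme, Tris-HCl pH 8 with Tween 20, after 15 min compound preincubation at room temperature. Fluorescence change, last versus first of five reads.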
12-hLO inh: inhibitors of human 12-lipoxygenase (ALOX12). 150,000 compounds, 0.12% hits. Potency, µM (highest dose often 57.1 µM), for the others: at the top dose activity change, negative = inhibition, hits mostly inhibitors. P18054. purified 12-hLO, xylenol orange hydroperoxide absorbance. AID 1452; active = well fitted inhibition curve with a large enough effect; inconclusive = small, poorly fitted or top-dose-only effect; also: potency is read from the fitted curve at half-maximal effect; nearly all actives have a fitted effect of over 55% in size
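150 nM 12hLO, 25 mM Hepes pH 7.0 + 0.01% Triton X-100; cpd preinc 15 min RT; 40 uM arachidonic acid, 30 min RT; Fe-XO 30 min; A573/A405 ratio as read-out.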
PNC inhibitor: blocks assembly of the perinucleolar compartment; PC3M PTB-GFP, PNC prevalence imaging, 16 h; hits give low values; activity change (PNC), negative = inhibition, % at 10 µM; 140,000 compounds, 3.1% hits;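 active = readout at or below -70, meaning at least 70% loss of cells showing the perinucleolar compartment, a nuclear body marking cancer cells; inconclusive = readout between -30 and a set limit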;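 also: plate controls were DMSO wells for no effect and camptothecin positive control wells for full effect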
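Read-out is percentage of cells bearing a perinucleolar compartment, from automated 20x imaging of fixed, Hoechst-stained PC3M PTB-GFP cells. Cells were seeded 4 h, then exposed 16 h to compound (23 nl of library stock) in duplicate plates.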
Active calls of the source: *; u = inconclusive; x = not tested or not shown; [ ] = remark or other dose. Unless noted, calls follow the shape of the dose curve; as a rule, active = well fitted inhibition curve with a large enough effect (not every such curve was filed as active); inconclusive = small, poorly fitted or top-dose-only effect, or another doubt; inactive = no such curve, though single readings can be large or run the other way. Unless noted, % is scaled to controls: 0 for no effect and ±100 for the full control effect.

SMILES	ALDH1A1 block	Lamin A splicing	HPGD inh	12-hLO inh	PNC inhibitor
CN(C)S(=O)(=O)c1ccc(Cl)c(NC(=O)c2ccncc2)c1	11µM*	-12%	-2%	0%	1
Cc1ccc(C2=NN(CC(=O)NCCCN(CC(C)C)CC(C)C)C(=O)CC2)cc1	x	-33%[46 µM]	x	x	x
CSc1ccc(S(=O)(=O)NCCSC(C)(C)C)cc1	7.9µM*	-16%	-12%	-11%	-14
CC(=O)[C@H]1CC[C@H]2C3CC=C4C[C@@H](O)CC[C@]4(C)C3CC[C@]12C (stereo partly specified)	6%	u	x	x	x
NS(=O)(=O)c1ccc(NC(=O)C2Cc3ccccc3N2C(=O)c2ccccc2)cc1 (stereo unspecified)	x	-9%[46 µM]	x	x	x
CCCSC1=C(C#N)C2(CCCCC2)C(C#N)=C(N)N1	2µM*	x	x	x	x
COc1ccc(-c2[nH]ncc2-c2nc(C)cs2)c(O)c1	-9%	u	x	x	x
COc1ccc(-c2cc(-c3n[nH]c(=S)n3-c3cccc4ccccc34)[nH]n2)cc1	-5%	5%[9.22 µM]	x	x	x
Cc1ccc(O)c(-c2cc(C(=O)Nc3ccc(S(=O)(=O)Nc4nc(C)cc(C)n4)cc3)[nH]n2)c1	3%	u	0.89µM*	0%	16
CC1CC(C)(C)NC(=O)O1 (stereo unspecified)	-8%	3%	-2%	-1%	4
COc1ccc(CCN2C(=O)C3C4CCC(C4=C(C)C)C3C2=O)cc1OC (stereo unspecified)	13µM*	-11%	-7%	-1%	26
C=CCc1ccccc1OCC(O)CNC (stereo unspecified)	22µM*	-7%	-3%	5%	23
COc1ccc(NC(=O)CSc2ncccc2C(=O)OC(C)C)cc1OC	0.079µM*	u	-14%	-5%	-12
COc1ccc(NS(=O)(=O)c2cc(OC)ccc2NC(=O)c2cc(C)oc2C)cc1	3.2µM*	u	-19%	u	-100*
CCOC(=O)CNS(=O)(=O)c1cc(-c2n[nH]c(=O)c3ccccc23)ccc1C	14µM*	5%	3.5µM*	-6%	17
COC(=O)[C@@]1(Cc2ccccc2)[C@H]2c3cc(C(=O)N(C)C)n(Cc4c(CO)[nH]cc(C)c4=O)c3C[C@H]2CN1C(=O)c1ccccc1	-4%	x	-7%	-2%	x
COC(=O)/C=c1/sc2nc3ccccc3n2c1=O	10µM*	0%	7.9µM*	6%	-25
COc1ccc(C2CC(=O)C3=C(C2)Nc2ccccc2NC3c2coc3ccccc3c2=O)cc1OC (stereo unspecified)	10µM*	-18%	-10%	-3%	u
Cn1c(=O)c2[nH]c(CS(=O)(=O)Cc3nc4c([nH]3)c(=O)n(C)c(=O)n4C)nc2n(C)c1=O	u	x	-17%	-6%[11.4 µM]	x
O=C(/C=C/c1cccs1)Nc1nc(-c2ccccc2)cs1	3%	u	-14%	-13%	15
CC(C)CNS(=O)(=O)c1ccc(NC(=O)Cn2nc(-c3ccc(F)cc3)ccc2=O)cc1	5%	u	7.9µM*	-5%	43
CCNC(=S)N/N=C/c1sc(N2CCCCC2)nc1-c1cccs1	-6%	16%	-26%	-10%	25
Cc1cccc(NC(=S)NNC(=O)Cc2ccccc2)c1	40µM*	-2%	-18%	-1%	15
Cc1cccc(Nc2nnc(SCC(=O)Nc3ncc(C(F)(F)F)cc3Cl)s2)c1C	-5%	3%	-20%	0%	44
CCn1c(SCc2ccc(F)cc2Cl)nnc1-c1nonc1NC(C)=O	x	22%[46 µM]	x	x	x
SMILES	ALDH1A1 block	Lamin A splicing	HPGD inh	12-hLO inh	PNC inhibitor
COC(=O)C1=C(C(=O)OC)[C@@H]2N(C)c3ccc(OC)cc3[C@@]23C[C@@H](C(=O)OC)N(S(=O)(=O)c2cccs2)C3=N1	9%[13.5 µM]	-6%[9.22 µM]	-5%	-1%[11.4 µM]	x
COc1ccc(C(=O)Nc2ccc(N3CCN(C)CC3)cc2)cc1[N+](=O)[O-]	u	2%[46 µM]	x	x	x
CCCCCCCCC(=O)Nc1cc(C)ccc1OC	6%	-11%	-13%	-1%	-100*
COc1ccccc1N1CCN(C(=O)/C=C/c2ccc(C)cc2)CC1	-2%	u	-6%	1%	40
CCn1c(SCC(=O)NCC2CCCO2)nnc1-c1c[nH]c2ccccc12 (stereo unspecified)	-19%	-1%	32µM*	-6%	12
CCC(C)NC(=O)CO/N=C/c1ccc(C(=O)OC)cc1 (stereo unspecified)	4%	1%	-21%	-2%	14
CCC1CSC(Nc2ccc(C(=O)/C=C/c3ccc(Br)cc3)cc2)=N1 (stereo unspecified)	2%	u	u	0%	-103*
N=c1sccn1CC(=O)Nc1ccc(SC(F)F)cc1	u	-17%[46 µM]	x	x	x
O=C(Nc1ccc(Cl)cn1)c1ccc(-c2cc(Cl)ccc2Cl)o1	18µM*	-2%	x	-7%	-2
CC(C)=C(NC(=O)c1ccccc1)C(=O)NCc1ccccc1	4%	8%[46 µM]	x	x	x
COc1ccc(NCc2ccc([N+](=O)[O-])s2)c(OC)c1	25µM*	-5%	-14%	-7%	43
CCOC(=O)c1ccc2c(c1)[nH]c(=S)n2CC	25µM*	-18%[46 µM]	x	x	x
O=C(CCC(=O)N(CC(=O)NC1CCCC1)Cc1ccc2c(c1)OCO2)Nc1ccccn1	-4%	2%	x	3%	-94*
CCN(CC)c1ccc(NC(=O)CSc2nnc3nc(C)cc(C)n23)cc1	u	-1%	16µM*	5%	28
Cc1ccccc1C(=O)c1c[nH]c(C(=O)NCc2ccco2)c1	20µM*	u	-17%	-13%	25
CCOC(=O)C1CCN(C(=O)C(C)Sc2ccc(Cl)cc2)CC1 (stereo unspecified)	u	-6%	-8%	0%	-12
COc1ccc(NC(=O)/C(C#N)=C\c2cc(C)n(-c3ccc(Oc4ccc([N+](=O)[O-])cn4)cc3)c2C)cc1	-8%	-9%	28µM*	9%	-5
O=C(O)C1CCN(S(=O)(=O)c2cccnc2)CC1	10%	-7%	2%	3%	26
CC(C)(C)OC(=O)N1CCC(c2c(C(=O)N3CCCCC3)cnn2-c2ccccc2Cl)CC1	x	6%[46 µM]	x	x	x
COc1cccc2cc(C(=O)NCc3ccco3)c(=O)oc12	u	15%	-26%	0%	2
CN1CCN(C(=O)c2ccc3c(c2)N(Cc2cccc(Cl)c2)C(=O)c2ccccc2S3(=O)=O)CC1	x	10%[46 µM]	x	x	x
CCOC(=O)c1c(C)oc2c1c(C(c1ccncc1)N1CCOCC1)c(O)c1ccccc12 (stereo unspecified)	13µM*	u	-27%	u	-27
